# Test results taken from PubChem BioAssay (NCATS).
# Results filed as inconclusive are left out. Unmarked numbers belong to inactive results. Active and inactive are the calls of the source. Calls follow the shape of the dose curve; as a rule, active = well fitted inhibition curve with a large enough effect; inconclusive = small, poorly fitted or top-dose-only effect; inactive = no such curve, though single readings can be large or run the other way.
# Biological target: Tumor susceptibility gene 101 protein (Homo sapiens) (UniProt Q99816)
# Assay: qHTS Assay for Iinhibitors of HIV-1 Budding by Blocking the Interaction of PTAP/TSG101: Hit Validation (AID 651600); also: nearly all actives have a fitted effect of over 70% in size
# Conditions: PTAP peptide/TSG101 UEV interaction, biochemical assay; series mostly up to 57.5 µM; activity change, negative = inhibition: at the top concentration
# Outline: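 Measuring PTAP–Tsg101 interaction by FP: protein at 10 uM and fluorescent peptide at 50 nM (final), buffer 10 mM HEPES pH 7.5 with 0.15 M NaCl, 3 mM EDTA, 0.1 mM TCEP, 0.01% Tween 20; 20 min incubation, r.t.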
# % is scaled to controls: 0 for no effect and ±100 for the full control effect; potency is read from the fitted curve at half-maximal effect.
# Chain of Tumor susceptibility gene 101 protein (Homo sapiens) (Q99816 whole entry, looked up): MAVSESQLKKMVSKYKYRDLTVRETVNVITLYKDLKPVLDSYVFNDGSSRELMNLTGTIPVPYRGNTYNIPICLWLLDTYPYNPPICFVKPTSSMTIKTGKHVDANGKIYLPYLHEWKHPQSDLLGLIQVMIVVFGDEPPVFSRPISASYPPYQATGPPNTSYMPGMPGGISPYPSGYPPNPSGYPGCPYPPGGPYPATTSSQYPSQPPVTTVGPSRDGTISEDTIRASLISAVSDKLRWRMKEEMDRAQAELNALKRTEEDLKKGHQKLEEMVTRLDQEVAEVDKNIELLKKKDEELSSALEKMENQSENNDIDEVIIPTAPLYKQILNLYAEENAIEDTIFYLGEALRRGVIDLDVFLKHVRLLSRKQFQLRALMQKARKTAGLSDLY
SMILES,"activity change, negative = inhibition [%]",Potency
COc1ccc(C2=CC(c3ccco3)n3ncnc3N2)cc1 (stereo not given),-0.272,–
O=C(NCc1cc(C(F)(F)F)ccc1Cl)c1cccc2c1C(=O)c1ccc(N3CCC(Cc4ccccc4)CC3)cc1S2(=O)=O,–,13 µM (active)
O=[N+]([O-])c1cc(Cl)cc(/C=N/NC(=S)Nc2ccc(S(=O)(=O)N3CCOCC3)cc2)c1O,-9.43,–
CC1CCCN(Cc2c(O)ccc3c2O/C(=C\c2ccco2)C3=O)C1 (stereo not given),–,14.6 µM (active)
CCN1CCN(Cc2ccc(NC(=O)Nc3ccccc3OC)cc2)CC1,1.71,–
Nc1c(C(=O)O)sc2nc(-c3ccccc3)cc(-c3ccc(Cl)cc3)c12,4.22,–
COc1ccc(NC(=O)c2cccc(-c3ccc(O)cc3)c2)cn1,–,20.6 µM (active)
O=C1c2cccc3c([N+](=O)[O-])ccc(c23)C(=O)N1c1ccc(Cl)cn1,-26.4,–
COc1ccc(OC)c(/C=C(\C#N)c2nc(-c3ccc(F)cc3)cs2)c1,-0.321,–
O=C(NCc1ccccc1Br)c1cccc2c1C(=O)c1ccc(N3CCC(Cc4ccccc4)CC3)cc1S2(=O)=O,11,–
O=[N+]([O-])c1ccc(-c2ccc(/C=N/Nc3nc(N4CCCC4)nc(N4CCCC4)n3)o2)cc1,7.22,–
O=C(CCN1C(=O)/C(=C/c2ccco2)SC1=S)Nc1ccc(O)cc1C(=O)O,6.88,–
CCOc1ccc(S(=O)(=O)N2CCc3cc(OC)c(OC)cc3C2)cc1,0.964,–
CC1=CC(=C(C#N)c2nc3ccccc3s2)C=C(C)N1c1ccc(F)cc1F,–,13 µM (active)
CCN(CC)c1ccc2cc(NC(=O)CCC(=O)O)c(=O)oc2c1,–,18.3 µM (active)
CCOc1ccc(NC(=O)N(C2CCCCC2)C(C)c2ccncc2)cc1 (stereo not given),-6.89,–
COc1cccc2c1C(=O)c1c(O)c3c(c(O)c1C2=O)CC(O)(C(C)=O)CC3OC1CC(O)C(O)C(C)O1 (stereo not given),–,13 µM (active)
COc1ccccc1NC(=O)C(C)OC(=O)C1CC(=O)N(c2ccc3c(c2)OCCO3)C1 (stereo not given),1.1,–
O=[N+]([O-])c1cc(Cl)cc(/C=N/n2cnnc2)c1O,-1.41,–
CSc1c(C#N)c(N)nc2sc(C(=O)c3ccc(Cl)c(Cl)c3)c(N)c12,-25.9,–

SMILES,"activity change, negative = inhibition [%]",Potency
Brc1ccc(C2=CC(c3ccco3)n3ncnc3N2)cc1 (stereo not given),-0.541,–
CC(OC(=O)c1c2c(nc3ccccc13)/C(=C\c1ccc3c(c1)OCO3)CCC2)C(=O)Nc1ccc(S(N)(=O)=O)cc1 (stereo not given),–,4.11 µM (active)
O=c1oc2c(CN3CCCCC3)c(O)ccc2cc1-c1nc2ccccc2[nH]1,–,18.3 µM (active)
CCCCNc1c2c3c(cccc3n(C)c1=O)C(=O)c1ccccc1-2,–,5.8 µM (active)
COc1cc(-c2cc(-c3ccc(N)cc3)[nH]c(=O)c2C#N)cc(OC)c1OC,4.77,–
CSc1nc(-c2cccs2)c(C#N)c(=O)[nH]1,-23.6,–
COc1ccc(N(C(=O)c2snc(C(N)=O)c2N)C(C(=O)NC2CCCC2)c2ccc3ncccc3c2)cc1 (stereo not given),5.83,–
CN(C)c1ccc(/C=C2\SC(=O)N(CC(O)Cn3c4ccccc4c4ccccc43)C2=O)cc1 (stereo not given),–,16.3 µM (active)
C/C(N)=C(/C#N)C(=O)CSc1ncnc2ccccc12,7.4,–
C(=N\NC1=Nc2cccc3cccc1c23)/c1ccccc1,-7.26,–
NC(=O)c1ccccc1NCC(=O)c1ccc(F)cc1,7.37,–
O=c1[nH]nc(-c2ccc(F)cc2)cc1Cc1ccc(F)cc1,4.58,–
CCc1cccc(CC)c1NC(=O)CSc1nnc(C2CC2)n1C,-0.886,–
O=C1Nc2ccc(F)cc2C12Nc1ccccc1-c1nnc(SCc3ccccc3F)nc1O2 (stereo not given),-3.84,–
CCN(c1ccc(N=Cc2c(O)n(Cc3ccc(OC)cc3)c(=O)c3ccccc23)cc1)C(C)C,–,25.9 µM (active)
CCOc1ccc(NC(=O)c2ccc3c(c2)CCN3S(C)(=O)=O)cc1,2.45,–
CCN(CC)S(=O)(=O)c1ccc(C(=O)OCCN2C(=O)c3cccc4c(N5CCOCC5)ccc(c34)C2=O)cc1,–,4.11 µM (active)
COc1ccc2oc3ccccc3c(=O)c2c1,-2.86,–
CCOc1ccc(N(CC(=O)NCc2ccc(F)cc2)S(=O)(=O)c2c(C)noc2C)cc1,4.91,–
Cc1c(C(=O)NCc2ccccc2)sc2nc3n(c(=O)c12)CCCCC3,-1.87,–
